Screening results as filed in PubChem.
Rows were chosen to be rich in hits. Some 0.77% of all compounds tested hit in one or more screens of this group.
RecA intein inh = blocks M. tuberculosis RecA intein splicing; cell-free RecA intein splicing, fluorescence; inhibition, % (test concentration not listed); 290,000 tested, 0.75% active; P9WHJ3; AID 2221; in the data active means inhibition above about 30%;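 further: 0% = vehicle wells and 100% = reference inhibitor control wells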
Mtb RmlCD inh = blocks M. tuberculosis RmlC and RmlD coupled enzymes; RmlC+RmlD coupled enzyme assay, percent inhibition; primary screen in compound mixtures; inhibition, % at 3.6 µM; 160,000 tested, 0.03% active; AID 1533; in the data active means inhibition mostly above about 34%, no sharp cut-off
Target sequence (P9WH09 whole entry, looked up): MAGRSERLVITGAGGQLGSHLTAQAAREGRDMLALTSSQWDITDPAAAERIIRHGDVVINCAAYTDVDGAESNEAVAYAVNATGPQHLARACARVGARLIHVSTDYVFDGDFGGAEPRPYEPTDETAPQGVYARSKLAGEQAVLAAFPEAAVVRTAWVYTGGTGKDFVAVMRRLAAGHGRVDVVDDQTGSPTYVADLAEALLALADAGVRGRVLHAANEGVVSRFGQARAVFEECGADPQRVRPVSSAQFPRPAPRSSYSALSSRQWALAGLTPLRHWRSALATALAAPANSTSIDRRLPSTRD
Target sequence (P9WH11 whole entry, looked up): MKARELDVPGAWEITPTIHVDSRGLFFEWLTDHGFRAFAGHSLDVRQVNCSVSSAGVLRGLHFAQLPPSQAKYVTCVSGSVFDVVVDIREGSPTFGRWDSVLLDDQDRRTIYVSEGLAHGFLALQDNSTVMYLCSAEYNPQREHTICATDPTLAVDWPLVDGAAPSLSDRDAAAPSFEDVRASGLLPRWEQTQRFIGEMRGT
GFP chromophore = counter-screen GFP chromophore formation inhibition; shares compounds with RecA intein inh; EC50, µM; cell-free GFP chromophore formation, fluorescence; AID 434968; 2,100 tested, 83% active; call rule not given here
* = called active by the depositor; x = no result given.

SMILES	RecA intein inh	Mtb RmlCD inh	GFP chromophore
Cc1ccc(Sc2ncccc2[N+](=O)[O-])cc1	-12	x	x
CC[N+](CC)(CC#Cc1ccccc1)CC#Cc1ccccc1	0	51	x
O=[N+]([O-])/C(C(=C(Cl)Cl)N1CCN(Cc2ccccc2)CC1)=C1\NCCN1Cc1ccc(Cl)nc1	13	1	x
Cc1ccc(C(c2c(C)[nH][nH]c2=O)c2c(C)[nH][nH]c2=O)cc1[N+](=O)[O-]	99*	-14	0.49*
CC1=NN(c2nc(-c3ccc(F)cc3)cs2)C(=O)C1	-3	0	x
CCOC(=O)C1CCCN(C2=NC(=O)/C(=C/c3ccc(O)c(OC)c3)S2)C1 (stereo not given)	3	x	x
O=C(NC1CCCCC1)c1cc(C(=O)c2ccccc2Br)c[nH]1	-2	x	x
Cc1ccc2c(c1)C1CN(C)CCC1N2C(=S)NC(=O)c1ccc(Br)cc1 (stereo not given)	5	-10	x
Cc1[nH]n(-c2ccccc2)c(=O)c1C(c1ccccc1C(=O)O)c1c(C)[nH]n(-c2ccccc2)c1=O	-1	7	x
O=C(N=C1c2ccccc2CN1c1cccc(Cl)c1)c1cccnc1	6	x	x
Cc1nc2c(=O)n(C)c(=O)nc-2n(C)n1	98*	x	0.12*
COC1CCN(C(=O)CC2C(=O)NCCN2CC(C)(C)C)CC1 (stereo not given)	-3	x	x
COC(=O)c1ccccc1CSc1nsc(C)c1C#N	0	x	x
CCOC(=O)C1=C(C)OC(N)=C(C#N)C1c1ccc(C)o1 (stereo not given)	-5	5	x
CCS(=O)(=O)c1ncc(Cl)c(C(=O)Nc2ccc(S(=O)(=O)N(C)c3ccccc3)cc2)n1	97*	x	1.6*
Cc1ccc2c(c1)N(C(=O)CSc1nncn1C)C(C)(C)c1ssc(=S)c1-2	39*	3	14*
CCCn1nc([N+](=O)[O-])c(C(C#N)c2nc3ccccc3s2)c(Cl)c1=O (stereo not given)	81*	-1	6.1*
CCCCn1c(SCC(=O)N2CC(=O)Nc3ccccc32)nnc1-c1ccoc1C	1	x	x
CCCCCCCCCC[N+](C)(C)CC/C=C1/c2ccccc2Sc2ccc(Cl)cc21	69*	x	12*
Cc1c([N+](=O)[O-])cnc(Sc2ccccc2)c1[N+](=O)[O-]	85*	x	0.18*
Cc1cccc(Oc2coc3cc(OC(=O)c4cccs4)ccc3c2=O)c1	-7	5	x
O=C(NCc1ccccc1)c1cccc(COc2cc(Cl)ccc2Cl)c1	0	-5	x
Cc1cc(C(=O)CCl)c(C)n1CCc1ccc(Cl)cc1	62*	x	21*
CC1OC(NCCc2ccccc2)C(O)C(O)C1O (stereo not given)	-6	x	x
O=S(=O)(/C=C/c1ccccc1)NC1CCCCCCC1	4	-8	x
SMILES	RecA intein inh	Mtb RmlCD inh	GFP chromophore
O=C(CCN1C(=O)/C(=C/c2cccs2)SC1=S)Nc1ccc(O)cc1	8	x	x
C/C(CC(=O)Nc1ccccc1[N+](=O)[O-])=N\NC(=O)COc1ccccc1C	69*	6	21*
COc1ccccc1/C=N/NC(=O)CNC(=O)c1ccc(S(=O)(=O)N(C)C)cc1	-3	-8	x
CCn1nc([N+](=O)[O-])c(C(C#N)c2nc3ccccc3n2C)c(Cl)c1=O (stereo not given)	2	29	x
Cc1ccc(O)c(N=CC2=C(O)c3ccccc3C2=O)c1	87*	-1	3.4*
O=S(=O)(Nc1ccc(-c2csc(-c3ccccc3)n2)cc1)c1ccc(F)cc1	-3	11	x
CC(=O)c1cccc(NC(=O)CCNS(=O)(=O)c2cccc3nsnc23)c1	5	0	x
N#CC1(C#N)CC(C=O)=C(N)C1(C#N)CC(=O)C12CC3CC(CC(C3)C1)C2 (stereo not given)	41*	-6	19*
CCOc1ccccc1CNS(=O)(=O)c1ccc(-c2cnc(C3CC3)o2)cc1	7	x	x
O=C1NN(c2ccccc2)C(=O)/C1=C/c1ccc(-c2ccc(C(=O)O)cc2)o1	-8	x	x
CCOC(=O)c1c(CSC(=N)N)n(C)c2cc(Br)c(OC(C)=O)cc12	25	-10	x
CCOC(=O)c1c(CSC(=N)N)n(-c2ccc(C)cc2)c2cc(Br)c(OC(C)=O)cc12	70*	5	7.9*
CCOc1ccc(/C=N/NC(=O)c2c(C)n(C)c3ccc(OC)cc23)cc1	0	7	x
COC(=O)c1ccccc1OC(=O)c1ccc(Br)o1	38*	9	>38
COc1ccc([N+](=O)[O-])cc1NC(=O)COC(=O)c1ccccc1C(=O)c1ccccc1	-2	-3	x
O=c1oc2c(CN3CCOCC3)c(O)ccc2c2ccccc12	-7	x	x
O=C(CCC(=O)N1CCOc2ccccc21)N1CCCCC1	-3	x	x
CN1CCN(c2ccc(S(C)(=O)=O)cc2[N+](=O)[O-])CC1	-1	9	x
O=C(Cc1cc(=O)[nH][nH]1)N/N=C/c1ccccc1Cl	74*	5	7.7*
COc1ccc(-c2oc(NC(=O)CSc3ncn[nH]3)c(C#N)c2-c2ccc(OC)cc2)cc1	18	-2	x
Cc1ccc(S(=O)(=O)NC(=O)Nc2ccc(N(C)C)cc2)cc1	49*	x	19*
O=C1/C(=C/c2ccc([N+](=O)[O-])cc2)CCc2ccccc21	20	x	x
